# HT1080 IDH1KD tx = qHTS for induction of synthetic lethality in tumor cells producing 2HG: qHTS for the HT-1080-IDH1KD cell line | Potency, µM (series often up to 46.1 µM), usual class: cytotoxic | HT-1080 IDH1 knockdown viability, ATP luminescence, 48 h | hit rate 2% among 360,000
#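 IDH1KD HT-1080 cells, 750/well, RPMI + 5% FBS; compound pinned after 2 h settling; 48 h, 37 °C; CellTiter-Glo luminescence; % activity normalised to DMSO and no-cell wells; curves fitted, classed by r2 and efficacy.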
# IL1B secr inh = qHTS for Inhibitors of Inflammasome Signaling: IL-1-beta AlphaLISA Primary Screen; activity change, % at 57.5 µM; THP-1 LPS/ATP IL-1B secretion, AlphaLISA, 16 h; active compounds read low; hit rate 4.7% among 360,000; AID 743279, 2014; in the data active = activity change below about -50%; inconclusive = mostly about -30% to -49%
#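 THP-1 cells pretreated 1 hr with compounds (up to 57.5 uM final), then stimulated with LPS (250 ng/mL final) plus ATP (1.25 mM final); secreted IL-1B measured by AlphaLISA after 16 hr, decreased signal indicating inhibition.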
# DT40 TDP1 CPT = qHTS for Inhibitors of human tyrosyl-DNA phosphodiesterase 1 (TDP1): qHTS in cells in presence of CPT | chicken DT40 Tdp1-/-;hTDP1 cells + 20 nM CPT, ATP luminescence, 48 h | Potency, µM (series often up to 46.2 µM), hits mostly inhibitors | hit rate 12% among 420,000 | AID 686979, 2013; also: nearly all actives have a fitted effect of over 55% in size
#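 Chicken DT40 Tdp1-/- cells complemented with human TDP1, 400 cells/well, exposed to compounds plus 20 nM camptothecin for at least 48 h at 37 C; viability read as ATP content by CellTiter-Glo luminescence.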
# HT1080NT lethal = qHTS for induction of synthetic lethality in tumor cells producing 2HG: qHTS for the HT-1080-NT fibrosarcoma cell line | HT-1080-NT fibrosarcoma viability, CellTiter-Glo ATP luminescence, 48 h | Potency, µM (series often up to 46.1 µM), hits mostly cytotoxic | hit rate 1.6% among 360,000;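 also: NT is the 2HG producing partner of a matched IDH1 knockdown line; nearly all actives have a fitted effect of over 55% in size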
#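 Read-out is CellTiter-Glo luminescence after 10 minutes at room temperature, following 48 hours' compound treatment of HT-1080-NT cells (750 cells/well, RPMI, 5% FBS, 37 degrees C).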
# TDP1 cell noCPT = qHTS for Inhibitors of human tyrosyl-DNA phosphodiesterase 1 (TDP1): qHTS in cells in absence of CPT. DT40 Tdp1-/- hTDP1 cells, no CPT, ATP luminescence, 48 h. Potency, µM (doses to about 46.2 µM), most hits filed as inhibitors. hit rate 15% among 420,000; also: nearly all actives have a fitted effect of over 55% in size
#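 Luminescent ATP content (CellTiter-Glo) served as the growth readout. Knockout chicken DT40 cells expressing human TDP1 were exposed to compounds without camptothecin for a minimum 48 hr at 37 °C.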
# Hits are given with their value; – = inactive; ? = inconclusive; · = no result given; ! = repeats disagree; [ ] = dose if it differs, or a comment. A selection: hits, their analogues and other compounds. The true share with any hit is near 19%. Unless noted, calls follow the shape of the dose curve; as a rule, active = well fitted curve in the direction sought with a large enough effect; inconclusive = small, poorly fitted or top-dose-only effect, or another doubt; inactive = no such curve, though single readings can be large; an effect the other way counts as inactive or inconclusive.
SMILES,HT1080 IDH1KD tx,IL1B secr inh,DT40 TDP1 CPT,HT1080NT lethal,TDP1 cell noCPT
Cc1cc(C)n2nc(C(=O)N/N=C/c3ccccc3Cl)nc2n1,–,–,–,–,–
O=C(OCc1nc2ccsc2c(=O)[nH]1)c1cccc(S(=O)(=O)N2CCOCC2)c1,–,–,–,–,–
C=CCn1c(CCC(=O)O)ccc1-c1ccccc1,–,-77.2,–,–,?
O=C1NC(=Nc2ccccc2Cl)S/C1=C\c1cc([N+](=O)[O-])ccc1O,–,–,–,–,–
O=C(NCc1ccc(F)cc1)C1CCCCN1S(=O)(=O)c1ccc(F)cc1 (configuration not stated),·,·,–,·,–
CCOC(=O)N1CCN(C(=O)CN(Cc2ccc(Cl)cc2)S(=O)(=O)c2ccccc2)CC1,–,–,?,–,21µM
c1ccc(-c2csc(N3CCCCCC3)n2)cc1,–,–,–,–,?
OC(CN1CCN(c2ccccc2)CC1)c1c[nH]c2ccccc12 (configuration not stated),–,–,?,–,?
Cc1ccc2nc(-c3ccc(NS(=O)(=O)c4ccc(F)cc4)cc3)sc2c1,?,-103,?,?,?
Cc1nn(Cc2ccc(Cl)cc2Cl)c(C)c1NC(=O)C1C2CCC(O2)C1C(=O)O (configuration not stated),–,–,?,–,15µM
Cc1cc(C(=O)NC2CCCc3c2cnn3-c2ccc(C(C)(C)C)cc2)nn1C (configuration not stated),–,–,8.2µM,13µM,16µM
CCCCSCCCNC(=O)c1ccc(CS(=O)(=O)c2ccccc2OC)o1,–,–,?,–,?
C=C1C(=O)c2sccc2C(c2ccc(OC)c(OC)c2)C1COC(C)=O (configuration not stated),2.3µM,-101,0.52µM,2.6µM,0.23µM
O=C(/C=C\c1ccc2c(c1)OCO2)NC1CC(=O)N(c2cccc(F)c2)C1 (configuration not stated),·,·,?,·,–
COc1cc(CNCCSc2nnnn2C)cc(Br)c1OCc1ccccc1F,–,–,–,–,?
CN(C)C(=O)C(=O)c1cccn1-c1cccc(Cl)c1C#N,–,–,–,–,–
CC1CCN(S(=O)(=O)c2ccc(C(=O)Nc3nnc(C4=COCCO4)o3)cc2)CC1,?,–,23.1µM,–,?
CN1CCc2c(sc3c2C(=O)NC(c2ccccc2)N3)C1 (configuration not stated),–,–,?,–,23µM
Cc1ccc(Oc2ncccc2NC(=O)CC2(CC(=O)O)CCCC2)c2c1CCC2,–,·,–,–,–
N#CC1=C(N)NC(SCc2ccc(F)cc2)=C(C#N)C12CCCCC2,23µM,–,23µM,21µM,26µM
Cc1c(C(=O)Nc2ccc(C(=O)Nc3ccccc3)cc2)cccc1[N+](=O)[O-],–,–,–,–,–
COc1cccc2sc(Nc3nnc(-c4cccs4)o3)nc12,?,–,3.7µM,–,8.2µM
CN(C)c1nc(NCc2ccccc2)nc(N/N=C/c2ccc(Br)cc2)n1,–,–,–,–,–
CCN1CCOC(=O)C1CC(=O)Nc1cc(Cl)ccc1C (configuration not stated),·,·,7.31µM,·,14.6µM
O=C1OCCC1Sc1nnc(-c2ccc(Cl)cc2Cl)o1 (configuration not stated),–,–,–,–,–
SMILES,HT1080 IDH1KD tx,IL1B secr inh,DT40 TDP1 CPT,HT1080NT lethal,TDP1 cell noCPT
O=C(CSc1ncnc2c1oc1ccccc12)NCc1ccc(F)cc1,–,–,–,–,?
CCOc1ccc(S(=O)(=O)Nc2cccc(-c3ccc(N4CCCC4)nn3)c2)cc1,·,·,7.31µM,·,?
CCOC(=O)c1c(C)n(C)c2ccc(O)c(CN3CCN(C)CC3)c12,–,–,–,–,–
CCOC(=O)N1CCC(NC(=O)CCc2c(C)nc3c(c(C)nn3C(C)(C)C)c2C)CC1,?,–,?,?,?
CCOC(=O)Nc1nc2ccc(Cn3cccc3)cc2[nH]1,?,–,0.82µM,3.3µM,0.58µM
COCCOC(=O)c1c(C)n(C)c2ccc(OC(=O)c3ccccc3OC)cc12,–,–,–,–,16.4µM
COc1ccc(/C=C2\CCCC3C2=NN(C(=O)CSc2n[nH]c(N)n2)C3c2ccc(OC)cc2)cc1 (configuration not stated),?,–,23µM,?,?
CN1CCN(S(=O)(=O)c2ccccc2)C(c2ccccc2)C1 (configuration not stated),–,–,–,–,–
Cc1ccc(NC(=O)COc2ccccc2C(=O)Nc2ccccc2)cc1Cl,–,–,–,–,–
CCOC(=O)c1c(NC(=O)CSc2nnnn2-c2ccc(OC)cc2)sc(C)c1C,–,-59.5,6.51µM,–,4.11µM
C#CCOCCOCCOCCNc1nc(N2CCN(C(=O)CCCCCCCCCCNC(=O)[C@H]([C@@H](C)CC)n3cc(CCCCCN)nn3)CC2)nc(N2CCN(C(=O)CCCCCCCCCCNC(=O)[C@H](CCCCN)n3cc(CCCC(=O)O)nn3)CC2)n1,–,-88,–,–,–
NC(=O)Nc1cc(Cl)ccc1Cl,–,–,–,–,–
COC(=O)c1c(C(=O)OC)c(-c2cccc(Cl)c2)n2c1CS(=O)(=O)C2,–,–,–,–,–
COc1cc2ncnc(NCc3ccccc3F)c2cc1OC,–,–,?,–,?
C[C@H](CO)N1C[C@H](C)[C@@H](CN(C)C(=O)Nc2ccccc2)Oc2c(NC(=O)Nc3ccc(C(F)(F)F)cc3)cccc2C1=O,?,–,13µM,?,?
O=C1c2ccccc2C(=O)N1c1ncc(Cc2ccc(Cl)cc2)s1,–,–,18µM,–,?
O=C(CSc1ncnc2c1nnn2Cc1ccc(F)cc1)NCC1CCCO1 (configuration not stated),?,–,?,?,?
COc1cc2c(cc1OC)C(COc1ccc3c(C)cc(=O)oc3c1)N(C(=O)C(C)C)CC2 (configuration not stated),·,·,?,·,13µM
CCCCCCN1C=C/C(=C\C=C(C#N)C#N)c2ccccc21,–,–,?,–,23.1µM
CCN(c1ccccc1)S(=O)(=O)c1cccc(C(=O)NCC(c2cccs2)N(C)C)c1 (configuration not stated),–,–,?,–,21µM
CCC(NCc1cccnc1)c1ccc(OC)c(OC)c1 (configuration not stated),–,–,–,–,–
COc1ccc(-c2nc(N3CCN(C)CC3)sc2-c2ccc(OC)cc2)cc1,?,–,?,–,29.1µM
Nc1c(C(=O)CSc2ncccn2)c(=O)[nH]c(=O)n1C1CC1,–,–,–,–,–
Cc1nn(-c2ccccc2)c(OC(=O)c2ccccc2Br)c1S(=O)(=O)c1ccccc1,·,·,–,·,–

# Screening results (PubChem BioAssay)
